Data reported in the supplement of paper PMC8728848.
The sample as a whole holds a higher share of the strongest signals than the screen did.

Tests used:
Experiment in all cases: glycan array binding signal (z-score within array); higher = stronger binding
Settings in all cases: glycan notation: IUPAC condensed, linker removed
[1] = target: Fuc(a1-2)Gal(b1-3)GalNAc(a1-3)[Fuc(a1-2)]Gal(b1-4)Glc
Summary of the method: (§1)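 The binding signal is a Z-score computed within each array. Data were drawn from 3228 arrays in the Consortium for Functional Glycomics database, restricted to those with a known protein sequence. Scores were averaged over arrays of the same protein sequence at different concentrations or buffers, and over linkers, and negative values can be taken as non-binding.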

[2] = target: Fuc(a1-2)Gal(b1-3)GlcNAc(b1-3)[Gal(b1-4)GlcNAc(b1-6)]Gal(b1-4)Glc
Summary of the method: as §1

[3] = target: Fuc(a1-2)[Gal(a1-3)]Gal(b1-4)Glc
Summary of the method: as §1

[4] = target: Fuc(a1-2)[Gal(a1-3)]Gal(b1-4)GlcNAc(b1-2)Man(a1-3)[Fuc(a1-2)[Gal(a1-3)]Gal(b1-4)GlcNAc(b1-2)Man(a1-6)]Man(b1-4)GlcNAc(b1-4)GlcNAc
Summary of the method: as §1

[5] = target: Fuc(a1-2)[GalNAc(a1-3)]Gal(b1-4)GlcNAc(b1-2)Man(a1-3)[Fuc(a1-2)[GalNAc(a1-3)]Gal(b1-4)GlcNAc(b1-2)Man(a1-6)]Man(b1-4)GlcNAc(b1-4)GlcNAc
Summary of the method: as §1

[6] = target: Fuc(a1-2)[GalNAc(a1-4)]Gal(b1-4)GlcNAc
Summary of the method: as §1

[7] = target: Fuc(a1-3)[Gal(b1-4)]GlcNAc(b1-4)Gal(b1-4)[Fuc(a1-3)]GlcNAc(b1-4)Gal(b1-4)[Fuc(a1-3)]GlcNAc
Summary of the method: as §1

[8] = target: Gal(a1-3)GalNAc
Summary of the method: as §1

[9] = target: Gal(b1-3)[Fuc(a1-4)]GlcNAc(b1-3)Gal(b1-4)[Fuc(a1-3)]GlcNAc
Summary of the method: as §1

[10] = target: Gal(b1-3)[Fuc(a1-4)]GlcNAc(b1-6)GalNAc
Summary of the method: as §1

[11] = target: Gal(b1-3)[Neu5Ac(b2-6)]GalNAc
Summary of the method: as §1

[12] = target: Gal(b1-4)GlcNAc(b1-3)Gal(b1-4)GlcNAc(b1-2)Man(a1-3)[Gal(b1-4)GlcNAc(b1-3)Gal(b1-4)GlcNAc(b1-2)Man(a1-6)]Man(b1-4)GlcNAc(b1-4)[Fuc(a1-6)]GlcNAc
Summary of the method: as §1

[13] = target: Gal(b1-4)GlcNAc(b1-3)Gal(b1-4)GlcNAc(b1-2)[Gal(b1-4)GlcNAc(b1-3)Gal(b1-4)GlcNAc(b1-6)]Man(a1-6)[Gal(b1-4)GlcNAc(b1-3)Gal(b1-4)GlcNAc(b1-2)Man(a1-3)]Man(b1-4)GlcNAc(b1-4)[Fuc(a1-6)]GlcNAc
Summary of the method: as §1

[14] = target: Gal(b1-4)GlcNAc(b1-3)Gal(b1-4)GlcNAc(b1-3)Gal(b1-4)GlcNAc(b1-2)[Gal(b1-4)GlcNAc(b1-3)Gal(b1-4)GlcNAc(b1-3)Gal(b1-4)GlcNAc(b1-6)]Man(a1-6)[Gal(b1-4)GlcNAc(b1-3)Gal(b1-4)GlcNAc(b1-3)Gal(b1-4)GlcNAc(b1-2)Man(a1-3)]Man(b1-4)GlcNAc(b1-4)[Fuc(a1-6)]GlcNAc
Summary of the method: as §1

[15] = target: Gal(b1-4)GlcNAc(b1-3)Gal(b1-4)GlcNAc(b1-3)Gal(b1-4)GlcNAc(b1-3)Gal(b1-4)GlcNAc(b1-2)Man(a1-3)[Gal(b1-4)GlcNAc(b1-3)Gal(b1-4)GlcNAc(b1-3)Gal(b1-4)GlcNAc(b1-3)Gal(b1-4)GlcNAc(b1-2)Man(a1-6)]Man(b1-4)GlcNAc(b1-4)[Fuc(a1-6)]GlcNAc
Summary of the method: as §1

[16] = target: Gal(b1-4)GlcNAc(b1-3)Gal(b1-4)GlcNAc(b1-3)Gal(b1-4)GlcNAc(b1-3)Gal(b1-4)GlcNAc(b1-2)[Gal(b1-4)GlcNAc(b1-3)Gal(b1-4)GlcNAc(b1-3)Gal(b1-4)GlcNAc(b1-3)Gal(b1-4)GlcNAc(b1-6)]Man(a1-6)[Gal(b1-4)GlcNAc(b1-3)Gal(b1-4)GlcNAc(b1-3)Gal(b1-4)GlcNAc(b1-3)Gal(b1-4)GlcNAc(b1-2)Man(a1-3)]Man(b1-4)GlcNAc(b1-4)[Fuc(a1-6)]GlcNAc
Summary of the method: as §1

[17] = target: Gal(b1-4)GlcNAc(b1-3)Gal(b1-4)GlcNAc(b1-3)Gal(b1-4)GlcNAc(b1-3)Gal(b1-4)GlcNAc(b1-3)Gal(b1-4)GlcNAc(b1-2)[Gal(b1-4)GlcNAc(b1-3)Gal(b1-4)GlcNAc(b1-3)Gal(b1-4)GlcNAc(b1-3)Gal(b1-4)GlcNAc(b1-3)Gal(b1-4)GlcNAc(b1-6)]Man(a1-6)[Gal(b1-4)GlcNAc(b1-3)Gal(b1-4)GlcNAc(b1-3)Gal(b1-4)GlcNAc(b1-3)Gal(b1-4)GlcNAc(b1-3)Gal(b1-4)GlcNAc(b1-2)Man(a1-3)]Man(b1-4)GlcNAc(b1-4)[Fuc(a1-6)]GlcNAc
Summary of the method: as §1

[18] = target: Gal(b1-4)GlcNAc(b1-3)Gal(b1-4)GlcNAc(b1-3)Gal(b1-4)GlcNAc(b1-3)Gal(b1-4)GlcNAc(b1-3)Gal(b1-4)GlcNAc(b1-3)Gal(b1-4)GlcNAc(b1-2)Man(a1-3)[Gal(b1-4)GlcNAc(b1-3)Gal(b1-4)GlcNAc(b1-3)Gal(b1-4)GlcNAc(b1-3)Gal(b1-4)GlcNAc(b1-3)Gal(b1-4)GlcNAc(b1-3)Gal(b1-4)GlcNAc(b1-2)Man(a1-6)]Man(b1-4)GlcNAc(b1-4)GlcNAc
Summary of the method: as §1

[19] = target: Gal(b1-4)GlcNAc(b1-6)[Gal(b1-3)]GalNAc
Summary of the method: as §1

[20] = target: GalNAc(a1-3)GalNAc(b1-3)Gal(a1-4)Gal(b1-4)Glc
Summary of the method: as §1

[21] = target: GalNAc(b1-4)GlcNAc(b1-2)Man(a1-3)[GalNAc(b1-4)GlcNAc(b1-2)Man(a1-6)]Man(b1-4)GlcNAc(b1-4)GlcNAc
Summary of the method: as §1

[22] = target: GlcNAc(b1-2)[GlcNAc(b1-4)]Man(a1-3)[GlcNAc(b1-2)Man(a1-6)]Man(b1-4)GlcNAc(b1-4)GlcNAc
Summary of the method: as §1

[23] = target: GlcNAc(b1-3)Gal(b1-4)Glc
Summary of the method: as §1

[24] = target: GlcNAc(b1-3)Gal(b1-4)GlcNAc(b1-3)Gal(b1-4)GlcNAc(b1-2)[GlcNAc(b1-3)Gal(b1-4)GlcNAc(b1-3)Gal(b1-4)GlcNAc(b1-6)]Man(a1-6)[GlcNAc(b1-3)Gal(b1-4)GlcNAc(b1-3)Gal(b1-4)GlcNAc(b1-2)Man(a1-3)]Man(b1-4)GlcNAc(b1-4)[Fuc(a1-6)]GlcNAc
Summary of the method: as §1

[25] = target: GlcNAc(b1-3)Gal(b1-4)GlcNAc(b1-3)Gal(b1-4)GlcNAc(b1-3)Gal(b1-4)GlcNAc(b1-2)[GlcNAc(b1-3)Gal(b1-4)GlcNAc(b1-3)Gal(b1-4)GlcNAc(b1-3)Gal(b1-4)GlcNAc(b1-6)]Man(a1-6)[GlcNAc(b1-3)Gal(b1-4)GlcNAc(b1-3)Gal(b1-4)GlcNAc(b1-3)Gal(b1-4)GlcNAc(b1-2)Man(a1-3)]Man(b1-4)GlcNAc(b1-4)[Fuc(a1-6)]GlcNAc
Summary of the method: as §1

[26] = target: GlcNAc(b1-3)Gal(b1-4)GlcNAc(b1-3)Gal(b1-4)GlcNAc(b1-3)Gal(b1-4)GlcNAc(b1-3)Gal(b1-4)GlcNAc(b1-2)[GlcNAc(b1-3)Gal(b1-4)GlcNAc(b1-3)Gal(b1-4)GlcNAc(b1-3)Gal(b1-4)GlcNAc(b1-3)Gal(b1-4)GlcNAc(b1-6)]Man(a1-6)[GlcNAc(b1-3)Gal(b1-4)GlcNAc(b1-3)Gal(b1-4)GlcNAc(b1-3)Gal(b1-4)GlcNAc(b1-3)Gal(b1-4)GlcNAc(b1-2)Man(a1-3)]Man(b1-4)GlcNAc(b1-4)[Fuc(a1-6)]GlcNAc
Summary of the method: as §1

[27] = target: GlcNAc(b1-3)[GlcNAc(b1-6)]Gal(b1-4)GlcNAc
Summary of the method: as §1

[28] = target: GlcNAc(b1-3)[GlcNAc(b1-6)]GlcNAc(b1-4)GlcNAc
Summary of the method: as §1

[29] = target: GlcNAc(b1-4)Gal(b1-4)GlcNAc
Summary of the method: as §1

[30] = target: GlcNAc(b1-4)GlcNAc(b1-4)GlcNAc(b1-4)GlcNAc(b1-4)GlcNAc(b1-4)GlcNAc
Summary of the method: as §1

B1: Gal 8 (Homo sapiens) (protein)
chain: MLSLNNLQNIIYNPVIPYVGTIPDQLDPGTLIVICGHVPSDADRFQVDLQNGSSVKPRADVAFHFNPRFKRAGCIVCNTLINEKWGREEITYDTPFKREKSFEIVIMVLKDKFQVAVNGKHTLLYGHRIGPEKIDTLGIYGKVNIHSIGFSFSSDLQSTQASSLELTEISRENVPKSGTPQLQTVSPSWDLQGHGSETFCSVLWTRVFLEIAFCRPIGLTVASFQSLPFAARLNTPMGPGRTVVVKGEVNANAKSFNVDLLAGKSKDIALHLNPRLNIKAFVRNSFLQESWGEEERNITSFPFSPGMYFEMIIYCDVREFKVAVNGVHSLEYKHRFKELSSIDTLEINGDIHLLEVRSW
[1]
  glycan array binding signal (z-score): 0.572
[2]
  glycan array binding signal (z-score): 0.003
[3]
  glycan array binding signal (z-score): 4.4
[4]
  glycan array binding signal (z-score): 4.31
[5]
  glycan array binding signal (z-score): 5.81
[6]
  glycan array binding signal (z-score): -0.357
[7]
  glycan array binding signal (z-score): -0.35
[8]
  glycan array binding signal (z-score): -0.387
[9]
  glycan array binding signal (z-score): -0.39
[10]
  glycan array binding signal (z-score): -0.355
[11]
  glycan array binding signal (z-score): -0.387
[12]
  glycan array binding signal (z-score): 3.06
[13]
  glycan array binding signal (z-score): 6.42
[14]
  glycan array binding signal (z-score): 6.12
[15]
  glycan array binding signal (z-score): 3.61
[16]
  glycan array binding signal (z-score): 5.79
[17]
  glycan array binding signal (z-score): 5.3
[18]
  glycan array binding signal (z-score): 5.33
[19]
  glycan array binding signal (z-score): -0.305
[20]
  glycan array binding signal (z-score): 0.169
[21]
  glycan array binding signal (z-score): -0.353
[22]
  glycan array binding signal (z-score): -0.354
[23]
  glycan array binding signal (z-score): -0.338
[24]
  glycan array binding signal (z-score): 5.71
[25]
  glycan array binding signal (z-score): 4.87
[26]
  glycan array binding signal (z-score): 6.06
[27]
  glycan array binding signal (z-score): -0.41
[28]
  glycan array binding signal (z-score): -0.727
[29]
  glycan array binding signal (z-score): -0.2
[30]
  glycan array binding signal (z-score): -0.392
